Several values for one entry are separate records, joined by “and”; a condition that tells them apart may be missing. Equal values may be shown once. This is part of a sample that, as a whole, favours compounds with a hit. Of some 83,000 tested, about 20% had one in any assay.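 Note: values are percent growth. 100 is the growth of untreated cells, values between 100 and 0 indicate rising inhibition; between -100 and 0 indicates cell death.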 Unmarked numbers belong to inactive results. Activity calls are given as the source filed them. The calls were made as follows: active = growth percent below 10; inactive = the rest.

The test system of the first test is SW-620 colon. In words: NCI-60 one-dose screen, 48 h (100 = growth as untreated, 0 = no growth, -100 = all killed). To be noted: 10 µM unless noted.
For the molecule `CCCCn1c(=O)c(C(=O)NCc2ccccc2Cl)c(O)c2ccccc21`, the growth was 78.8%.
Still for that read-out and setting: as for `O=C(NCCCN1CC1)Nc1cccc2ccccc12`, the figure is 99% and 89.6%.
Still for that read-out and setting: then `Oc1cc(N2CC2)c(O)cc1N1CC1`, with 3.72% (active); and `CC12CCC3C4CCC(=O)C=C4CCC3C1CC1CC(=O)OC12` (centres undefined), with 102%.
`CCOP(=O)(OCC)C(=O)N(CC)CC`: the growth is 99.6%.
Still for that read-out and setting: as for `C#Cc1cccc(Nc2nc(Cl)nc3cc(NC(=O)CF)ccc23)c1`, the figure is 35.4%; as for `CC[C@H](C)[C@H](NC(=O)[C@H]1CCCCN1C)C(=O)N(C)[C@H](C(=O)NC12CC(C(=O)N[C@@H](Cc3ccccc3)C[C@H](C)C(=O)OC)(C1)C2)C(C)C`, 107%; as for `CN1CCC2(CC1)C(C#N)C(=O)NC(=O)C2C#N` (centres undefined), 108%.
Same read-out and setting: as for `CC12CCC3C(CCC4CC(O)CCC43C)C1CCC2=O` (centres undefined), the figure is 109%.
The same measure, in the same setting: as for `C=CC[PH+](c1ccccc1)c1ccccc1.C=CC[PH+](c1ccccc1)c1ccccc1.[Pt+2].[S-]c1nc2ccccc2[nH]1.[S-]c1nc2ccccc2[nH]1`, the figure is 3.79% (active); as for `Cc1cc[c-]cc1.Fc1c[c-]c(-c2ccccn2)c(F)c1.[Pt+2].c1ccc([PH+](c2ccccc2)c2ccccn2)cc1`, 45.6%.
With `C=C[Se]CC(=O)/C=C/c1ccccc1`, the growth is 87.9%.
Same read-out and setting: then `CCCCCCCCCCCCCCCCCC1OCC(COC(=O)O[C@@H](C(=O)O[C@H]2C[C@@]3(O)[C@@H](OC(=O)c4ccccc4)[C@@H]4[C@]5(OC(C)=O)CO[C@@H]5C[C@H](O)[C@@]4(C)C(=O)[C@H](OC(C)=O)C(=C2C)C3(C)C)[C@@H](NC(=O)c2ccccc2)c2ccccc2)O1` (some centres undefined), with 39.6%; and `CC1(C)C=Cc2c(ccc3c2[N+]([O-])=C2C3=C[C@@]34NC(=O)[C@]5(CCCN5C3=O)C[C@@H]4C2(C)C)O1`, with 12.9%.
Same read-out and setting: as for `O=C(O)C1C(C(=O)O)C2(Cl)C(Cl)=C(Cl)C1(Cl)C2(Cl)Cl` (centres undefined), the figure is 98.5% and 101%; as for `CNC(=O)O/N=C(\SC)C(=O)N(C)C`, 106%.
On the same count and under the same terms, as for `C[C@]12CCc3sc(Nc4ccc(F)cc4F)nc3C1=CC[C@@H]1[C@@H]2CC[C@]2(C)C(=O)CC[C@@H]12`, the figure is 7.16% (active); as for `N#CC(C#N)=C(C#N)C#N`, 104%; as for `N#CCC(=O)c1ccccc1`, 97.6%.
Take `O=C(O)c1ccc(=O)[nH]c1`: the growth was 105% and 107%.
The same measure, in the same setting: as for `CC[C@H](C)[C@H](NC(=O)CN(C)C)C(=O)N(C)[C@H](C[C@@H](OC(C)=O)c1nc(C(=O)NC23C4C5C2C2C3C4C52C(=O)OC)cs1)C(C)C` (some centres undefined), the figure is 25.9%; as for `CNC(=O)Oc1ccc(Cl)cc1SSc1cc(Cl)ccc1OC(=O)NC`, 87.2%.
The same measure, in the same setting: as for `CC(=O)OC1CC2(O)C(CCC3(C)C(c4ccc(=O)oc4)CCC32O)C2(C)CCC(OC3OC(CO)C(O)C(O)C3O)C=C12` (centres undefined), the figure is -67.4% (active); as for `Oc1ccc(O)c(Cl)c1`, 112% and 115%.
Same read-out and setting: as for `CC(=O)Nc1nc2c(s1)C1=CC[C@H]3[C@@H]4CC[C@H](OC(C)=O)[C@@]4(C)CC[C@@H]3[C@@]1(C)CC2`, the figure is 43.3%; as for `O=C(O)C(F)F`, 90.4%; as for `CC[C@H](C)[C@H](NC(=O)C12CC(NC)(C1)C2)C(=O)N(C)[C@H](C[C@@H](OC(C)=O)c1nc(C(=O)N[C@@H](Cc2ccccc2)C[C@H](C)C(=O)OC)cs1)C(C)C`, 39.5%.
`NC(=O)Oc1cc(OC(N)=O)cc(N(CCCl)CCCl)c1`: the growth is 60.8%.
On the same count and under the same terms, then `CC[PH+](CC)CC.O=COC1OC([S-])C(OC=O)C(OC=O)C1OC=O.[Au+]` (centres undefined), with -76.3% (active).
On the same count and under the same terms, then `CCOC(=O)c1ccccc1C(=O)OCC`, with 102%; and `C[C@@H]1C/C=C\C(=O)O[C@H](/C=C/C#C/C=C/C(C)(C)[C@@H](O)c2cccc(O)c2Br)[C@@H](C)/C=C/[C@H](C)C[C@H](OC(N)=O)C1`, with 30.4%; and `Cc1c(C)c(N)c(C)c(C)c1N`, with 51.8%.
On to `Nc1ccc(P(=O)(O)O)cc1`, for which the growth was 103% and 106%.
On to `OCCN=Cc1c[nH]c2ccccc12`, for which the growth is 93.3%.
As to `S=P(SP(=S)(c1ccccc1)c1ccccc1)(c1ccccc1)c1ccccc1`, the growth was 99.3%.
The same measure, in the same setting: then `CN1CCc2cc3c(cc2C1O)OCO3` (centres undefined), with 96.1% and 100%; and `Cc1cc(NC(=O)NCCCOc2ccc(N3C(N)=NC(N)=NC3(C)C)cc2Cl)ccc1S(=O)(=O)F`, with 18.5%.

For another test, the system named is MCF7 breast. The description is as above. To be noted: 10 µM unless noted.
In the case of `CCCCn1c(=O)c(C(=O)NCc2ccccc2Cl)c(O)c2ccccc21`, the growth is 64.4%.
On the same count and under the same terms, as for `O=C(NCCCN1CC1)Nc1cccc2ccccc12`, the figure is 82% and 77.9%.
The same measure, in the same setting: as for `Oc1cc(N2CC2)c(O)cc1N1CC1`, the figure is -30.3% (active); as for `CC12CCC3C4CCC(=O)C=C4CCC3C1CC1CC(=O)OC12` (centres undefined), 98.7%.
Same read-out and setting: as for `CCOP(=O)(OCC)C(=O)N(CC)CC`, the figure is 95.2%; as for `C#Cc1cccc(Nc2nc(Cl)nc3cc(NC(=O)CF)ccc23)c1`, 48.2%.
As for `CC[C@H](C)[C@H](NC(=O)[C@H]1CCCCN1C)C(=O)N(C)[C@H](C(=O)NC12CC(C(=O)N[C@@H](Cc3ccccc3)C[C@H](C)C(=O)OC)(C1)C2)C(C)C`, the growth was 96.4%.
On the same count and under the same terms, as for `CN1CCC2(CC1)C(C#N)C(=O)NC(=O)C2C#N` (centres undefined), the figure is 88.6%; as for `CC12CCC3C(CCC4CC(O)CCC43C)C1CCC2=O` (centres undefined), 116%; as for `C=CC[PH+](c1ccccc1)c1ccccc1.C=CC[PH+](c1ccccc1)c1ccccc1.[Pt+2].[S-]c1nc2ccccc2[nH]1.[S-]c1nc2ccccc2[nH]1`, 3.99% (active).
On the same count and under the same terms, as for `Cc1cc[c-]cc1.Fc1c[c-]c(-c2ccccn2)c(F)c1.[Pt+2].c1ccc([PH+](c2ccccc2)c2ccccn2)cc1`, the figure is 38.9%.
On the same count and under the same terms, as for `C=C[Se]CC(=O)/C=C/c1ccccc1`, the figure is 87.2%; as for `CCCCCCCCCCCCCCCCCC1OCC(COC(=O)O[C@@H](C(=O)O[C@H]2C[C@@]3(O)[C@@H](OC(=O)c4ccccc4)[C@@H]4[C@]5(OC(C)=O)CO[C@@H]5C[C@H](O)[C@@]4(C)C(=O)[C@H](OC(C)=O)C(=C2C)C3(C)C)[C@@H](NC(=O)c2ccccc2)c2ccccc2)O1` (some centres undefined), 18.3%.
For the molecule `CC1(C)C=Cc2c(ccc3c2[N+]([O-])=C2C3=C[C@@]34NC(=O)[C@]5(CCCN5C3=O)C[C@@H]4C2(C)C)O1`, the growth is 17.9%.
On the same count and under the same terms, as for `O=C(O)C1C(C(=O)O)C2(Cl)C(Cl)=C(Cl)C1(Cl)C2(Cl)Cl` (centres undefined), the figure is 104% and 96.8%; as for `CNC(=O)O/N=C(\SC)C(=O)N(C)C`, 103%.
In the case of `C[C@]12CCc3sc(Nc4ccc(F)cc4F)nc3C1=CC[C@@H]1[C@@H]2CC[C@]2(C)C(=O)CC[C@@H]12`, the growth was 14.6%.
The same measure, in the same setting: then `N#CC(C#N)=C(C#N)C#N`, with 98.1%; and `N#CCC(=O)c1ccccc1`, with 92.6%; and `O=C(O)c1ccc(=O)[nH]c1`, with 126% and 93.4%.
On the same count and under the same terms, as for `CC[C@H](C)[C@H](NC(=O)CN(C)C)C(=O)N(C)[C@H](C[C@@H](OC(C)=O)c1nc(C(=O)NC23C4C5C2C2C3C4C52C(=O)OC)cs1)C(C)C` (some centres undefined), the figure is 21.6%.
For the molecule `CNC(=O)Oc1ccc(Cl)cc1SSc1cc(Cl)ccc1OC(=O)NC`, the growth was 91.8%.
Still for that read-out and setting: then `CC(=O)OC1CC2(O)C(CCC3(C)C(c4ccc(=O)oc4)CCC32O)C2(C)CCC(OC3OC(CO)C(O)C(O)C3O)C=C12` (centres undefined), with -23.4% (active).
On the same count and under the same terms, as for `Oc1ccc(O)c(Cl)c1`, the figure is 86% and 96.7%; as for `CC(=O)Nc1nc2c(s1)C1=CC[C@H]3[C@@H]4CC[C@H](OC(C)=O)[C@@]4(C)CC[C@@H]3[C@@]1(C)CC2`, 44.1%; as for `O=C(O)C(F)F`, 97.1%.
Take `CC[C@H](C)[C@H](NC(=O)C12CC(NC)(C1)C2)C(=O)N(C)[C@H](C[C@@H](OC(C)=O)c1nc(C(=O)N[C@@H](Cc2ccccc2)C[C@H](C)C(=O)OC)cs1)C(C)C`: the growth is 15%.
Still for that read-out and setting: then `NC(=O)Oc1cc(OC(N)=O)cc(N(CCCl)CCCl)c1`, with 31.8%; and `CC[PH+](CC)CC.O=COC1OC([S-])C(OC=O)C(OC=O)C1OC=O.[Au+]` (centres undefined), with -69.2% (active).
Still for that read-out and setting: then `CCOC(=O)c1ccccc1C(=O)OCC`, with 97.8%; and `C[C@@H]1C/C=C\C(=O)O[C@H](/C=C/C#C/C=C/C(C)(C)[C@@H](O)c2cccc(O)c2Br)[C@@H](C)/C=C/[C@H](C)C[C@H](OC(N)=O)C1`, with 18.6%.
On the same count and under the same terms, then `Cc1c(C)c(N)c(C)c(C)c1N`, with 46.5%; and `Nc1ccc(P(=O)(O)O)cc1`, with 103% and 89.1%.
Regarding `OCCN=Cc1c[nH]c2ccccc12`, the growth is 93%.
On the same count and under the same terms, then `S=P(SP(=S)(c1ccccc1)c1ccccc1)(c1ccccc1)c1ccccc1`, with 112%; and `CN1CCc2cc3c(cc2C1O)OCO3` (centres undefined), with 79.5% and 94.6%.
For `Cc1cc(NC(=O)NCCCOc2ccc(N3C(N)=NC(N)=NC3(C)C)cc2Cl)ccc1S(=O)(=O)F`, the growth is 25.5%.

(Values after PubChem BioAssay (NCI).)
